Screens as filed in PubChem BioAssay.
A selection: hits, their analogues and other compounds. The true share with any hit is near 0.93%.
RPL19A TOR yeast – yeast TOR pathway RPL19A-GFP modulation | S. cerevisiae RPL19A-GFP strain, flow cytometry, 3 h; stronger effect = lower value | percent response vs DMSO, % at 10 µM | 330,000 tested, 0.3% active;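 active = percent response vs DMSO below 50%; inconclusive = fewer than 70 events counted for the yeast strain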;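 note: median channel GFP fluorescence of the barcoded RPL19A-GFP strain; lower means less RPL19A-GFP as with rapamycin TOR inhibition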
CIT2-GFP yeast – yeast TOR pathway CIT2-GFP modulation; S. cerevisiae CIT2-GFP strain, flow cytometry, 3 h; 100 means same as DMSO wells; GFP response vs DMSO, % at 10 µM; 320,000 tested, 0.065% active; AID 2029;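 active = GFP response relative to DMSO above a set limit, near the screen mean plus 3 SD, cut at about 150% in these data; inconclusive = Fewer than 70 cells measured for a yeast strain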;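 note: ratio of well median GFP fluorescence to mean of DMSO wells on the plate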
AGP1-GFP MLPCN – alters AGP1-GFP fluorescence in TOR pathway yeast screen | 320,000 tested, 0.02% active | S. cerevisiae AGP1-GFP multiplex flow cytometry, 3 h; GFP as percent of DMSO wells | GFP response vs DMSO, % at 10 µM | AID 2066;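 active = GFP response relative to DMSO above a set limit, near screen average plus 3 SD, cut at about 150% in these data; inconclusive = fewer than 70 cells counted for the yeast strain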;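 note: median GFP channel fluorescence of the gated AGP1 strain per well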
LAP4-GFP MLPCN – yeast TOR pathway LAP4-GFP modulation | AID 2023 | 320,000 tested, 0.34% active | GFP response vs DMSO, % at 10 µM | S. cerevisiae LAP4-GFP multiplex, flow cytometry GFP, 3 h; median GFP as percent of DMSO wells;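 active = GFP response vs DMSO above a set limit, about the screen mean plus 3 SD, cut at about 150% in these data; inconclusive = under 70 cell events counted for the yeast strain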
MEP2-GFP yeast – alters MEP2-GFP fluorescence in TOR pathway yeast screen. 330,000 tested, 0.51% active. GFP response vs DMSO, % at 10 µM. S. cerevisiae MEP2-GFP strain, flow cytometry GFP, 3 h; 100% = DMSO control level;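 active = GFP response versus DMSO above a set limit, roughly screen mean plus 3 SD, cut at about 180% in these data; inconclusive = fewer than 70 cells counted for a yeast strain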;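 note: median GFP fluorescence of the barcode-gated MEP2-GFP cells per well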
LAP4 cherry2 – reconfirmed LAP4-GFP TOR pathway modulator in yeast; shares compounds with LAP4-GFP MLPCN; S. cerevisiae LAP4-GFP strain, flow cytometry GFP, 3 h; GFP response vs DMSO, % at 10 µM; 590 tested, 20% active;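 active = GFP signal as percent of the solvent control above about 150%, meaning raised reporter expression, limit read from the data; inconclusive = fewer than 70 cells counted in the well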
MEP2 cherry2 – reconfirmed MEP2-GFP TOR pathway modulator in yeast; GFP response vs DMSO, % at 10 µM; shares compounds with LAP4-GFP MLPCN; 590 tested, 10% active; S. cerevisiae MEP2-GFP strain, flow cytometry GFP, 3 h;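 active = GFP signal above 150% of the solvent control wells, that is a rise of more than half; inconclusive = fewer than 70 yeast cells counted in the well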;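 note: median channel GFP fluorescence of all gated yeast cells per well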
RPL19A GFP CP2 – reconfirmed modulator of RPL19A-GFP TOR reporter in yeast. AID 2623. 590 tested, 3% active. S. cerevisiae RPL19A-GFP strain, flow cytometry GFP, 3 h; stronger effect = lower value; 100% means same as DMSO wells. GFP response vs DMSO, % at 10 µM. shares compounds with LAP4-GFP MLPCN;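 active = under 65% GFP response relative to DMSO; inconclusive = yeast strain with under 70 measured events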;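 note: median GFP channel fluorescence per well over the all cells gate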
CIT2-GFP pick2 – yeast CIT2-GFP TOR reporter modulation, second cherry pick. shares compounds with LAP4-GFP MLPCN. S. cerevisiae CIT2-GFP strain, flow cytometry GFP, 3 h; DMSO control wells read 100%. GFP response vs DMSO, % at 10 µM. 590 tested, 8% active. AID 2624;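 active = GFP response vs DMSO above about 150%, limit read from the data; inconclusive = fewer than 70 events counted for a yeast strain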;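 note: median green fluorescence per well over all gated yeast cells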
AGP1 GFP CP2 – second confirmation of modulators of TOR reporter AGP1-GFP in yeast; shares compounds with LAP4-GFP MLPCN; S. cerevisiae AGP1-GFP strain, flow cytometry GFP, 3 h; percent response vs DMSO, % at 10 µM; 590 tested, under 10 active;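 active = over 150 percent of DMSO response; inconclusive = yeast strain measured with under 70 events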;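 note: median GFP channel fluorescence over all cells without mother daughter split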
Yeast autofluor – yeast s288c autofluorescence artifact, counter-screen; shares compounds with LAP4-GFP MLPCN; S. cerevisiae s288c, 520 nm autofluorescence, flow cytometry, 3 h; stronger effect = higher value; zero means same as solvent-only cells; fluorescence change (kMESF span) at 33 µM; 610 tested, under 10 active;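 active = fluorescence span over the dose series, or activity score, above about 33, limit read from the data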
Each line names hits and unclear results; the compound was inactive in the other large screens (follow-up assays come after a bar, where shown); [ ] = another dose, or the depositor's remark.

CC1CCC(C(C)C)C(OP(=O)(c2ccc(N(C)C)cc2)C(O)c2cccnc2)C1 (centres undefined)	CIT2-GFP yeast 234[may fluoresce green], MEP2-GFP yeast 232[may fluoresce green] | LAP4 cherry2 inactive | MEP2 cherry2 inactive | RPL19A GFP CP2 inactive | CIT2-GFP pick2 inactive | AGP1 GFP CP2 inactive
COc1ccc2c(/C=C/c3cc[n+](C)cc3)c[nH]c2c1	CIT2-GFP yeast 209.7, LAP4-GFP MLPCN 150.1, MEP2-GFP yeast 206.7 | Yeast autofluor inactive
O=C(O)c1ccc(N2C(=O)Nc3ccccc3N2O)cc1	none
Cc1ccc(-c2nc(C)sc2CC(=O)Nc2nnc(C)s2)cc1	none | LAP4 cherry2 inactive | MEP2 cherry2 inactive | RPL19A GFP CP2 inactive | CIT2-GFP pick2 inactive | AGP1 GFP CP2 inactive | Yeast autofluor inactive
COc1cc(C)c(S(=O)(=O)NC2CC(C)(C)NC(C)(C)C2)cc1C	CIT2-GFP yeast inconclusive, MEP2-GFP yeast 422.1[may fluoresce violet]
CC(C)OC(=O)CSc1nc2ncccc2[nH]1	LAP4-GFP MLPCN 171 | LAP4 cherry2 inactive | MEP2 cherry2 inactive | RPL19A GFP CP2 inactive | CIT2-GFP pick2 inactive | AGP1 GFP CP2 inactive
COc1ccc(NC2=C(Cl)C(=O)N(c3ccccc3)C2=O)c(OC)c1	none
O=C(NCCN1CCCC1)c1ccc(Cn2c(=S)[nH]c3cc4c(cc3c2=O)OCO4)cc1	LAP4-GFP MLPCN 153 | LAP4 cherry2 inactive | MEP2 cherry2 inactive | RPL19A GFP CP2 inactive | CIT2-GFP pick2 inactive | AGP1 GFP CP2 inactive
CCN1/C(=C/C(C)=C/c2sc3ccccc3[n+]2CC)Sc2ccccc21	LAP4-GFP MLPCN 188 | Yeast autofluor inactive
COc1ccccc1C(=O)COC(=O)c1cccc(S(=O)(=O)N2CCCC2)c1	none
Cc1cccc(OCCN2CSC(=S)N(C)C2)c1	LAP4-GFP MLPCN 160 | Yeast autofluor inactive
CCCN1C(=O)CC(C(=O)OC)=C1C	none
C[C@@]12C(=O)Nc3cc(Cl)ccc3C(=O)N1[C@H]1c3ccccc3OC[C@@H]1[C@@H]2c1ccccc1	none
O=C(COC(=O)c1ncc(Cl)c(Cl)c1Cl)NC(=O)c1ccccc1	none
O=C(NCCCn1cccn1)c1cc(COc2ccc(F)cc2Cl)on1	none
COc1ccccc1-c1nnc(SCCN2CCOCC2)n1-c1ccc(C)cc1	MEP2-GFP yeast 196 | LAP4 cherry2 inactive | MEP2 cherry2 inactive | RPL19A GFP CP2 inactive | CIT2-GFP pick2 inactive | AGP1 GFP CP2 inactive
CC1CC(C)CN(S(=O)(=O)N2CCCC(C(=O)NC3CCCCC3C)C2)C1 (centres undefined)	none | LAP4 cherry2 inactive | MEP2 cherry2 inactive | RPL19A GFP CP2 inactive | CIT2-GFP pick2 inactive | AGP1 GFP CP2 inactive
O=C(Nc1nnc(-c2ccc(F)cc2)o1)c1cc(Cl)sc1Cl	LAP4-GFP MLPCN 164 | LAP4 cherry2 167 | MEP2 cherry2 inactive | RPL19A GFP CP2 inactive | CIT2-GFP pick2 inactive | AGP1 GFP CP2 inactive | Yeast autofluor inactive
COC(=O)c1cc(N2C(=O)C3C(C2=O)C2(C)C=CC3(C)O2)ccc1Cl (centres undefined)	LAP4-GFP MLPCN 162 | Yeast autofluor inactive
Fc1ccc(NC(=S)Nc2ccc3nccnc3c2)cc1	LAP4-GFP MLPCN 171 | LAP4 cherry2 inactive | MEP2 cherry2 inactive | RPL19A GFP CP2 inactive | CIT2-GFP pick2 inactive | AGP1 GFP CP2 inactive
Cc1ccc(/C=C/C(=O)c2ccccc2)cc1	none
Cc1ccc(NC(=S)N2CCSC2c2cccs2)cc1 (centres undefined)	CIT2-GFP yeast 165.3, LAP4-GFP MLPCN 154.9, MEP2-GFP yeast 182.4
CC1=CC(c2ccccc2)n2nc(N3C(=O)C4CC=CCC4C3=O)nc2N1 (centres undefined)	RPL19A TOR yeast 44.3[may fluoresce violet], CIT2-GFP yeast inconclusive, MEP2-GFP yeast 448.2[may fluoresce violet] (no result: AGP1-GFP MLPCN)
Nc1nc(NC2CCCCC2)nc(NCCO)c1[N+](=O)[O-]	none (no result: LAP4-GFP MLPCN)
COc1cccc2oc3cc(C#CC4(O)CCCCC4)ccc3c(=O)c12	none
CCOc1ccc(N2C(=O)CN=C2Nc2ccccc2Cl)cc1	none
COc1ccccc1N1C(=O)c2cccc3c(C(=O)O)ccc(c23)C1=O	none | Yeast autofluor inactive
C=CCOc1ccc(/C=C/C(=O)OCC(=O)NCCCc2ccccc2)cc1	none
CCOCCCNC(=O)CSc1nc2nc(C)c(Cc3ccccc3)c(C)n2n1	none
O=c1c2cnn(-c3ccccc3)c2ncn1Cc1ccco1	none | LAP4 cherry2 inactive | MEP2 cherry2 inactive | RPL19A GFP CP2 inactive | CIT2-GFP pick2 inactive | AGP1 GFP CP2 inactive | Yeast autofluor inactive
CCN(CC(=O)Nc1ccc(Cl)c(C(F)(F)F)c1)CC(=O)NC1CCS(=O)(=O)C1 (centres undefined)	none | LAP4 cherry2 inactive | MEP2 cherry2 inactive | RPL19A GFP CP2 inactive | CIT2-GFP pick2 inactive | AGP1 GFP CP2 inactive
COC(=O)c1cccc(N/C=C(\[N+](=O)[O-])S(=O)(=O)c2ccccc2)c1	none
CC(=O)NCC1CCCN(Cc2cn(-c3ccccc3)nc2-c2ccc3c(c2)OCO3)C1 (centres undefined)	LAP4-GFP MLPCN 192 | LAP4 cherry2 inactive | MEP2 cherry2 inactive | RPL19A GFP CP2 inactive | CIT2-GFP pick2 inactive | AGP1 GFP CP2 inactive
COCCN1C(=O)/C(=C/c2ccc(N3CCCC3)cc2C)SC1=S	CIT2-GFP yeast 190, MEP2-GFP yeast 186 | Yeast autofluor inactive
Oc1c(C(Nc2cccc(C(F)(F)F)c2)c2cccnc2)ccc2cccnc12 (centres undefined)	none
O=C(Nc1ccc2c(c1)OCO2)C1CCN(S(=O)(=O)c2ccc3c(c2)OCCO3)CC1	none
CCN(CC(=O)Nc1ccccc1C(F)(F)F)CC(=O)NC1CC1	none
O=C1CCN(S(=O)(=O)c2ccccc2)CCN1CCOCc1ccc(F)cc1	LAP4-GFP MLPCN 179, MEP2-GFP yeast 190 | LAP4 cherry2 inactive | MEP2 cherry2 inactive | RPL19A GFP CP2 inactive | CIT2-GFP pick2 inactive | AGP1 GFP CP2 inactive | Yeast autofluor inactive
O=C(NC(CO)(CO)CO)[C@@H]1CCCN1S(=O)(=O)c1cccc2cccnc12	none
O=C(Nc1ccc(N2CCOCC2)cc1)C1CCN(S(=O)(=O)c2ccc3c(c2)OCCO3)CC1	CIT2-GFP yeast 231.0[may fluoresce green], LAP4-GFP MLPCN 254.2[may fluoresce green], MEP2-GFP yeast 340.5[may fluoresce green] | LAP4 cherry2 inactive | MEP2 cherry2 inactive | RPL19A GFP CP2 inactive | CIT2-GFP pick2 inactive | AGP1 GFP CP2 inactive | Yeast autofluor inactive
COCC(=O)N(C)C[C@H]1N[C@@](C)(C(=O)OC)[C@H]2C(=O)N(Cc3ccccc3)C(=O)[C@@H]12	none
C[C@@]12C(=O)Nc3ccc(Cl)cc3C(=O)N1[C@H]1c3ccccc3OC[C@@H]1[C@@H]2c1ccccc1	LAP4-GFP MLPCN 156.9 | LAP4 cherry2 inactive | MEP2 cherry2 inactive | RPL19A GFP CP2 inactive | CIT2-GFP pick2 inactive | AGP1 GFP CP2 inactive
CC1=CC(c2ccccc2)n2nc(N3C(=O)CCC3=O)nc2N1 (centres undefined)	none
